From PubChem BioAssay AID1745846 (National Center for Advancing Translational Sciences (NCATS), 2022)
In all, about 1,400 compounds went through this assay and about 30 (2%) were called active. Another 15% or so got no clear call; they are omitted. Only a selection was taken, and actives are over-represented in it overall. Values without a mark were called inactive. Calls follow the shape of the dose curve; as a rule, active = well fitted inhibition curve with a large enough effect; inconclusive = small, poorly fitted or top-dose-only effect; inactive = flat fitted curve, though single readings scatter.

Test: Firefly Luciferase Counterscreen for Inhibitors of ATXN expression
Conditions: luminescence; series mostly up to 57.5 µM; activity change, negative = inhibition: at the top concentration
Text: University of Utah School of Medicine, Salt Lake City, Utah
Spinocerebellar ataxia type 2 (SCA2) is a multisystem neurodegenerative disease caused by a dominantly acting mutation leading to expansion of a polyQ domain in the ataxin-2 protein (ATXN2). SCA2 patients develop progressive ataxia and later lose function in other neuronal systems. Prominent parkinsonian signs develop in some patients. Like many neurodegenerative disorders, no symptomatic or disease-modifying treatments are known.
The primary objective of the proposed research is to identify compounds inhibiting ATXN2 expression and to test them for efficacy in SCA2 mouse models. We have developed a cell-based assay paired with an in vivo mouse model using identical luciferase expression constructs. This approach takes advantage of an ATXN2-luciferase transgene, with the luciferase gene flanked by the upstream and downstream portions of the ATXN2 gene. Here we describe a 5-7 dose quantitative high thoroughput screen (qHTS) for compounds lowering ATXN2 expression. We screened the NIH Molecular Libraries Small Molecule Repository (MLSMR) and NCGC's mechanistically annotated (MIPE) and drug repurposing (NPC) collections of compounds for lowering expression of an ATXN2-luciferase reporter in HEK-293 cells. The assay is a multiplexed cell viability assay to ensure target reduction in the absence of cytotoxicity. Secondary qHTS assays included a CMV-luciferase reporter expressed in HEK-293 cells as well as a biochemical assay using recombinant luciferase to detect inhibitors of the reporter enzyme. Compounds that inhibit ATXN2 expression but is not cytotoxic were selected for confirmatory and secondary screens.
PROTOCOL TABLE (as described by Inglese J, Shamu CE and Guy RK. 2007)
SEQUENCE No. (e.g., 1, 2, 3, etc.); […] (e.g., Cells, Incubation, Reagent, etc.); VALUE; DESCRIPTION.
2; Compounds; 23 nL; Kalypsis pintool (Wako USA) equipped with a 1536-well pin head.
3; Enzyme; 1 uL; recombinant firefly luciferase (prepared in 50 mM Tris HCl pH7.5, 10 mM MgCl2, 0.05% BSA, 0.01% Tween20) at final concentration of 10 nM. Wells containing buffer only were used as control (set as 100% inhibition when normalizing data).
4; Incubation; 10 min; room temperature.
5; Detection; Luminescence; Viewlux plate reader (PerkinElmer).
NOTES (numbers refer to Sequence numbers above)
1. Luciferase substrate is added to 1536 well, Greiner white assay plate. Evaporation was prevented by covering assay plates with metal lids containing holes to allow gas diffusion.
2. Compounds were added in a dose response manner with the final concentrations of 57, 11.4, 2.28, 0.46, 0.091, 0.018, 0.0037 uM. Vehicle-only plates, with DMSO being pin-transferred to columns 5-48, were inserted uniformly at the beginning and the end of each library to monitor and record any shifts in assay performance.
3. Recombinant firefly luciferase (10 nM final concentration) is added to the assay plate.
5. End-point luminescence is then measured on the Viewlux (PerkinElmer) imager equipped with a clear emission filter using a 2 sec exposure.
Inglese J, Shamu CE and Guy RK, Reporting data from high throughput screening of small molecule libraries, Nature Chemical Biology, 2007, 3(8): 438-441. doi.org/10.1038/nchembio0807-438.
% is scaled to controls: 0 for no effect and ±100 for the full control effect; potency is read from the fitted curve at half-maximal effect.

SMILES	activity change, negative = inhibition [%]	Potency
CNC(=O)c1sc(N2N=C3/C(=C/c4ccccc4)CCCC3C2c2ccccc2)nc1C (stereo unspecified)	-2.34	–
CCOC(=O)CSc1cccc2cccnc12	-10.6	–
O=C(Nc1nonc1-c1ccc(Cl)cc1)c1ccccc1	1.38	–
COc1ccc(/C=C2\CN(Cc3ccccc3)C/C(=C\c3ccc(OC)c(O)c3)C2=O)cc1O	-1.84	–
O=[N+]([O-])c1cc(Cl)c(O)c2ncccc12	-17.6	–
COc1cccc(/C=N/NC(=O)c2c(C)nc3ccc(Cl)cn23)c1O	-11.2	–
COc1ccc(CC2C(=O)NC(C)C(=O)N(C)C3Cc4ccc(cc4)Oc4cc(ccc4O)CC(C(=O)NC(C)C(=O)NC(C)C(=O)N2C)N(C)C3=O)cc1 (stereo unspecified)	-0.0052	–
COc1cc(/C=N\NC(=O)CC#N)ccc1OC/C=C/c1ccccc1	-3.57	–
CC[n+]1ccccc1/C=C1\Sc2ccc(C)cc2N1C	-0.952	–
CCn1c(C)cc(C(=O)COC(=O)c2ccccc2[N+](=O)[O-])c1C	–	0.0178 µM (active)
C=CCc1cccc(/C=N/NC(=O)C[n+]2ccccc2)c1O	49.8	–
CCCCOc1ccc(C(=O)NNC(=S)NC(=O)CC)cc1	-3.45	–
CCCC[C@@H](CNC)NC[C@H](NCCCCC1CCCCC1)C(C)C	1.22	–
C/C(=C\C(=O)c1ccc(Br)cc1)NNC(=O)c1ccc(O)cc1	2.14	–
Cc1ccccc1N=Nc1ccc(O)c2ncccc12	-2.38	–
CC(=O)Oc1ccc(C23c4ccccc4C2(OC(C)=O)c2cc(OC(C)=O)ccc23)cc1 (stereo unspecified)	-2.35	–
Cc1c(C(=O)N2c3ccccc3Sc3ccccc32)cccc1[N+](=O)[O-]	-0.615	–
CC(NC1=CC(=O)c2cccnc2C1=O)C(O)c1ccccc1 (stereo unspecified)	-12.2	–
Cc1cccc(OCC(=O)Nc2ccc3c(c2)nc(CCN2CCN(c4ccccn4)CC2)n3C)c1	-8.57	–
CCn1cc(Cl)c(C(=O)N2N=C(c3ccc4ccccc4c3)CC2c2ccccc2O)n1 (stereo unspecified)	-3.47	–
OC(CNCCc1ccccc1)COc1ccc(OCC(O)CNCCc2ccccc2)cc1 (stereo unspecified)	3.74	–
CCN1CCN(C(c2ccc(C(F)(F)F)cc2)c2ccc3cccnc3c2O)CC1 (stereo unspecified)	-0.327	–

SMILES	activity change, negative = inhibition [%]	Potency
CN1CCCC1CCOC(C)(c1ccccc1)c1ccc(Cl)cc1 (stereo unspecified)	4.05	–
COc1cccc2c1C1COC3C4CC(C(=O)O)C(C(C2)N13)N4C (stereo unspecified)	2.05	–
COc1ccc(CSCC(=O)N/N=C/c2ccccc2O)cc1	-4.55	–
O=C(N/N=C/c1ccc([N+](=O)[O-])s1)c1ccccc1	-19.8	–
O=C(Nc1nc(-c2ccccn2)cs1)c1ccccc1-n1cnnn1	-18.3	–
CN1CCC(N(C)S(=O)(=O)c2ccc(NC(=O)COc3ccc(Br)cc3Cl)cc2)CC1	-14.6	–
c1ccc(CNc2nc(-c3ccccn3)nc3ccccc23)cc1	-7.78	–
CC1=NN(c2nc3ccccc3[nH]2)C(=O)C1Cc1ccccc1 (stereo unspecified)	–	25.1 µM (active)
O=C(N/N=C/c1sc(N2CCOCC2)nc1-c1ccccc1)c1ccccc1O	-18.3	–
CC(=O)NC(=C(Cl)Cl)S(=O)(=O)c1ccccc1	1.35	–
O=C(NCc1ccccc1Cl)C1CCCN(C(=O)Nc2ccc(F)cc2)C1 (stereo unspecified)	-2.7	–
CN(C)CCNc1ccc(CO)c2sc3ccc(O)cc3c(=O)c12	-5.83	–
Oc1ccccc1C(Nc1nccs1)c1ccc2cccnc2c1O (stereo unspecified)	-4.63	–
Cc1cc(O)c(C)c(O)c1/C=N/NC(=O)c1cccnc1	-2.83	–
COC(=O)c1cc(NC(=O)c2cc(-c3ccc(C(F)(F)F)cc3)oc2C(F)(F)F)ccc1N1CCOCC1	-5.33	–
CCN1C(=O)/C(=C/c2nc3ccccc3c(=O)n2-c2ccccc2)c2ccccc21	0.962	–
COC(=O)c1sc(NC(=O)c2ccc(OC)cc2OC)nc1C	–	0.1 µM (active)
OC[C@@H]1CN(Cc2ccc(-c3ccccc3)cc2)C[C@H](n2cnc3c(Nc4ccccc4)ncnc32)O1	1.15	–
CS(=O)(=O)Nc1cccc(NC(=O)c2cccc3c(-c4cccc(C(N)=O)c4)coc23)c1	–	14.1 µM (active)
CN(C)CCCN(C(=O)c1ccco1)c1nc2ccc(Br)cc2s1	-9.87	–
O=C(NC(Nc1ncc(S(=O)(=O)c2ccc([N+](=O)[O-])cc2)s1)(C(F)(F)F)C(F)(F)F)c1ccc(Cl)cc1	-10.1	–
CCN1CCS/C1=C\C=C\C1=[N+](CC)CCS1	-3.22	–

SMILES	activity change, negative = inhibition [%]	Potency
Cc1cc2sc3ccc(C#CC4(O)CCCCC4)cc3c(=O)c2cc1C	–	0.251 µM (active)
CS(=O)(=O)c1ccc(Nc2nc(C(N)Cc3ccc(Cl)cc3)cs2)cc1 (stereo unspecified)	0.635	–
O=C(N/N=C(\c1ccccc1)c1ccccn1)c1ccccc1Cl	-10.3	–
O=C(/C=C/c1ccco1)Oc1cc(Br)cc(/C=N/NC(=O)c2ccccc2O)c1	–	12.6 µM (active)
O=C(CCc1ccccc1)NC(c1cccs1)c1cc(Cl)c2cccnc2c1O (stereo unspecified)	-2.15	–
Cc1cc(C(=O)CN2C(=O)c3ccccc3S2(=O)=O)c(C)n1CC1CCCO1 (stereo unspecified)	–	6.31 µM (active)
CC(=O)NC(c1ccccc1)c1cc(Cl)c2cccnc2c1O (stereo unspecified)	-12.7	–
CC(=O)Nc1cccc(-c2ccnc3c2CC(C)(C(=O)Nc2ccc(Cl)cc2)O3)c1 (stereo unspecified)	-2.94	–
NC(Cc1ccc(C(F)(F)F)cc1)c1csc(Nc2ccc(C(=O)c3ccccc3)cc2)n1 (stereo unspecified)	0.547	–
COc1cccc(/C=N/NC(=O)Cn2nc(C)c([N+](=O)[O-])c2C)c1O	-5.2	–
COc1cc(OC)cc(-c2cc3nc(C)c(CCC(=O)O)c(C)n3n2)c1	–	12.6 µM (active)
C[C@@H]1CN([C@H](C)CO)S(=O)(=O)c2ccc(-c3ccc(C#N)cc3)cc2O[C@H]1CN(C)C(=O)Nc1cc(F)ccc1F	4.48	–
COc1ccc2sc(-c3ccc(SC)cc3)c(-c3ccc(O)cc3)c2c1	2.23	–
CC(=NNc1nc2ccccc2o1)c1ncccn1	–	14.1 µM (active)
O=C(NNCc1ccccc1)c1ccccc1	–	10 µM (active)
CN(c1ccccc1)S(=O)(=O)c1cccc(NC(=O)c2cc(=O)c3ccccc3o2)c1	-0.345	–
Fc1ccc(Nc2nnc(C(F)(F)F)s2)cc1Cl	-13.2	–
CCCCOc1ccc(CSC(=N)N)cc1Cl	-4.4	–
Oc1ccc(N2CCN(c3ccnc4cc(Cl)ccc34)CC2)cc1	-6.51	–
CCc1nn2cc(C(=O)c3cc(Cl)ccc3O)cnc2c1-c1ccc(F)cc1	-7.19	–
CC(C)C1C(=O)N(Cc2cn(CCC3OCCO3)nn2)CCS(=O)(=O)N1Cc1ccc(-c2ccc(Cl)cc2)cc1 (stereo unspecified)	-3.28	–
NC(c1csc(NC(=O)c2cccc(OC(F)(F)F)c2)n1)c1ccccc1Cl (stereo unspecified)	-0.688	–
